# Reference: PubChem BioAssay (NCI)
# Compounds without any hit were thinned out: in the full panel of roughly 83,000, 20% have a hit.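 In brief: 96-well plates, 48 h treatment, single concentration, percent growth endpoint.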 Values without a mark were called inactive. Calls of active or inactive are those of the source. How the source made its calls: active means growth percent below 10; inactive means the rest.
# Assays:
# Test in all cases: NCI-60 one-dose screen, 48 h (100 = growth as untreated, 0 = no growth, -100 = all killed)
# Settings in all cases: 10 µM unless noted
# NCI-H23 lung = system: NCI-H23 lung
# NCI-H226 lung = system: NCI-H226 lung
# NCI-H322M lung = system: NCI-H322M lung
# HOP-62 NSCLC = system: HOP-62 NSCLC
# NCI-H460 lung = system: NCI-H460 lung
# NCI-H522 lung = system: NCI-H522 lung
# A549/ATCC NSCLC = system: A549/ATCC NSCLC
# COLO 205 colon = system: COLO 205 colon
# DU-145 prostate = system: DU-145 prostate
# K-562 leukemia = system: K-562 leukemia
# MALME-3M melanoma = system: MALME-3M melanoma
# MDA-MB-231 breast = system: MDA-MB-231 breast
# RXF 393 renal = system: RXF 393 renal
# SF-268 CNS = system: SF-268 CNS
# SF-295 CNS = system: SF-295 CNS
# SF-539 CNS = system: SF-539 CNS
# UACC-257 melanoma = system: UACC-257 melanoma
# M14 melanoma = system: M14 melanoma
# HCT-15 colon = system: HCT-15 colon
# 786-0 renal = system: 786-0 renal
Structure (SMILES),growth (NCI-H23 lung),growth (NCI-H226 lung),growth (NCI-H322M lung) [%],growth (HOP-62 NSCLC),growth (NCI-H460 lung),growth (NCI-H522 lung),growth (A549/ATCC NSCLC),growth (COLO 205 colon),growth (DU-145 prostate) [%],growth (K-562 leukemia),growth (MALME-3M melanoma),growth (MDA-MB-231 breast),growth (RXF 393 renal),growth (SF-268 CNS) [%],growth (SF-295 CNS),growth (SF-539 CNS),growth (UACC-257 melanoma) [%],growth (M14 melanoma),growth (HCT-15 colon),growth (786-0 renal)
Clc1ccc2c(Nc3ccc4oc(NCCN5CCCC5)nc4c3)ccnc2c1,88.7%,101%,90.1,109%,96.4%,98.5%,92.9%,84.4%,71.1,20.8%,105%,37.3%,81.8%,72.5,106%,47.6%,108,50.7%,49.3%,–
Cn1cc(-c2csc(-c3c[nH]c4ncccc34)n2)c2cc(Br)cnc21,31.6%,49%,59.9,-19.7% (active),7.22% (active),-2.08% (active),5.11% (active),–,–,–,32.8%,-1.21% (active),26.1%,64.8,-1.78% (active),70.1%,57.1,35.2%,66.8%,20%
Cn1cc(-c2nc(-c3c[nH]c4ncccc34)cs2)c2cccnc21,63.1%,70%,64.3,68.2%,46.6%,46.5%,69.6%,–,–,–,84.8%,47.6%,54.6%,91.5,71.1%,69.1%,105,42.5%,43.6%,60.6%
O=C(Nc1ccc(Cl)cc1)Nc1ccc(Oc2nncc3ccccc23)cc1,0.498% (active),-54.5% (active),60.9,12.9%,21.5%,-46.3% (active),40%,11.9%,11.2,5.58% (active),0.777% (active),-25.2% (active),-91.2% (active),12.6,40.7%,-76.5% (active),34.4,7.3% (active),2.76% (active),–
C=Cc1nn2c(CCC(=O)c3nc4ccccc4[nH]3)nnc2s1,99.4%,97.5%,94,97.9%,105%,102%,105%,–,–,–,108%,101%,106%,101,99.7%,113%,110,92.9%,101%,97.5%
COc1ccc(CCN2CCCN3C2=Nc2ccccc2S3(=O)=O)cc1,28.8%,61.7%,59.6,52.5%,13.4%,17.3%,31.7%,1.13% (active),23,15.6%,68.8%,49.1%,-0.424% (active),63.1,14%,-28.2% (active),75.7,31.1%,25.4%,–
O=NC1CC=CCC1c1ccccc1 (stereo unspecified),106%,105%,118,98.7%,112%,109%,–,117%,124,105%,114%,101%,116%,104,122%,98.5%,105,105%,104%,106%
CCC(c1ccccc1)c1noc(CCN(CC)CC)n1 (stereo unspecified),99.5%,90.7%,109,97.4%,103%,-8.89% (active),–,114%,100,65.1%,93.8%,106%,33.3%,103,108%,101%,–,96.7%,108%,108%
COc1ccc(-c2c3c(nn2-c2ccc(N)cc2)CCc2cnoc2-3)cc1OC,93.4%,95.8%,103,104%,101%,70.4%,85.2%,–,–,–,106%,88.5%,93%,90.8,85.4%,94.5%,112,97.8%,85.6%,84.9%
Cc1cccc(Cl)c1NC(=O)c1ccc2nc(NC(=O)NC3CC(C)(C)NC(C)(C)C3)sc2c1,91%,103%,81.8,68.3%,101%,88.6%,–,15.3%,103,9.24% (active),82.2%,54%,35.8%,70.4,79.7%,41.8%,–,93.6%,103%,84.6%
Cc1cc2cn3c4cccnc4[nH]c(=O)c3c2cc1C,55.7%,90.3%,91.8,46.8%,4.12% (active),-75% (active),10.2%,–,–,–,80.1%,40.5%,70.6%,73.4,34.4%,76.7%,85.8,36.4%,-37.7% (active),-14.5% (active)
Cn1cc(-c2nc(-c3c[nH]c4ncc(F)cc34)cs2)c2cccnc21,92.1%,98.8%,107,108%,96.3%,140%,107%,–,–,–,101%,68.8%,98.3%,116,107%,113%,119,86.6%,97.1%,94.4%
CN1CCN(Cc2ccc(NC(=O)c3[nH]ncc3Nc3ccnc4ccnn34)cc2)CC1,62.3%,65.7%,79.6,93.5%,63.7%,55.7%,81.3%,39.5%,47.4,34.9%,58.9%,99.9%,51.5%,63.7,88.7%,40.9%,77.9,57.1%,98%,–
O=C(/C=C/c1ccccc1)CC(c1ccccc1)N1CCOCC1 (stereo unspecified),96.6%,99.5%,121,102%,106%,–,63%,76.3%,91.3,49.9%,138%,60.3%,102%,97.3,98.7%,69.3%,98.8,-35% (active),61.5%,4.06% (active)
C/C(=N\N1CC(=O)NC1=O)c1ccc([N+](=O)[O-])o1,101%,106%,121,120%,94.6%,–,97.3%,108%,98.8,90.6%,114%,106%,128%,84.7,104%,108%,81.9,103%,115%,103%
CO[C@H]1/C=C/O[C@@]2(C)Oc3c(C)c(O)c4c(O)c(c(/C=N/N5C(C)CN(Cc6ccccc6)CC5C)c(O)c4c3C2=O)NC(=O)/C(C)=C\C=C\[C@H](C)[C@H](O)[C@@H](C)[C@@H](O)[C@@H](C)[C@H](OC(C)=O)[C@@H]1C (stereo partly specified),14.7%,68.1%,121,89.1%,54.9%,-12.5% (active),–,80.1%,81.6,203%,108%,102%,–,92.6,41.1%,85.8%,117,89.9%,57.5%,68.7%
COc1ccc(C(=O)COc2cccc(/C=C3\Oc4ccc5ccccc5c4C3=O)c2)cc1,10.3%,71.7%,106,89.8%,100%,-0.888% (active),–,77.3%,–,81.4%,17.2%,79.3%,–,83.7,119%,-50% (active),95.7,49.2%,43.7%,100%
